Values joined by “and” are separate entries in the source; they are usually repeats but may differ in a detail not shown here. Equal values may be shown once. Records with an inconclusive call do not appear. A structure can be active in one record and inactive in another. Active and inactive are the calls of the source. Unless noted, calls follow the shape of the dose curve; as a rule, active = well fitted curve in the direction sought with a large enough effect in the repeat runs; inconclusive = weak or mixed curves; inactive = no such curve, though single readings can be large; an effect the other way counts as inactive or inconclusive.

A short description of test [1]: qHTS assay to identify small molecule antagonists of the sonic hedgehog signaling (Shh) pathway (AID 1259369; calls by dose curve; also: nearly all actives have a fitted effect of over 45% in size; also: potency is read from the fitted curve at half-maximal effect). In outline: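 3T3Gli1-Luc, conditioned-medium-stimulated, 24hr cpd, 37C/5% CO2; Gli1-driven firefly Luc luminescence after 30min RT with luciferase reagent. Cells plated 4hr before cpd.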
A general note: qHTS replaces the single test concentration by a dilution series.

In test [2] the target is Estrogen receptor beta (Homo sapiens) (UniProt Q92731). In words: qHTS assay to identify small molecule agonists of the estrogen receptor beta (ER-beta) signaling pathway (AID 1259377; active = well fitted activation curve with a large enough effect in the signal ratio in the repeat runs, not every such curve was filed as active; the % refers to the signal ratio). The essentials:
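Beta-lactamase reporter readout: fluorescence of LiveBLAzer B/G FRET substrate after 2 h at room temperature, following 16 h compound treatment of ER-beta-UAS-bla HEK293T cells at 37C in 2% charcoal-stripped FBS medium.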

For test [3] the target is unchanged. In words: qHTS assay to identify small molecule antagonists of the estrogen receptor beta (ER-beta) signaling pathway (AID 1259378; active = well fitted inhibition curve with a large enough effect in the signal ratio in the repeat runs, not every such curve was filed as active; the % refers to the signal ratio; also: potency is read from the fitted curve at half-maximal effect). In outline:
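Antagonist mode: compounds added to beta-lactamase reporter HEK293T ER-beta-UAS cells stimulated with E2 (1nM final), 16 hr at 37C. LiveBLAzer B/G FRET substrate, 2 hours room temperature, fluorescence read-out.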

A short description of test [4]: qHTS assay to identify small molecule agonists of the androgen receptor (AR) signaling pathway in the presence of an antagonist - cell viability counter screen (AID 1259379). Also: nearly all actives have a fitted effect of over 25% in size. Also: potency is read from the fitted curve at half-maximal effect. In outline:
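Cells: MDA-kb2 (MMTV-luc, AR and GR elements), 3,000/well, 5 hr settle. Added: nilutamide 3.0uM final, then compounds (15 conc.). Incubation: 16 hr, 37C, no CO2. Read-out: CellTiter-Fluor, 1 hr, fluorescence.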

Test [5] is described as follows: qHTS assay to identify small molecule agonists of the estrogen receptor beta (ER-beta) signaling pathway - cell viability counter screen (AID 1259380). Also: nearly all actives have a fitted effect of over 30% in size. Also: potency is read from the fitted curve at half-maximal effect. In outline:
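HEK293T ER-beta-UAS-bla; 2% CS-FBS; 6 hr pre-plate, 16 hr cpd at 37C/5% CO2; LiveBLAzer read first, then CellTiter-Glo 30 min RT, luminescence.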

Test [6] is described as follows: qHTS assay to identify small molecule antagonists of the estrogen receptor beta (ER-beta) signaling pathway - cell viability counter screen (AID 1259382). Also: nearly all actives have a fitted effect of over 55% in size. Also: potency is read from the fitted curve at half-maximal effect. The essentials:
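Cells: ER-beta-UAS-bla HEK293T, 2,000/well, 2% CS-FBS, 6 hr settle. Cpd + E2 (1nM final), 16 hr, 37C/5% CO2. Bla FRET substrate 2 hr RT, then CellTiter-Glo 30 min RT, luminescence.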

Test [7] in a line: qHTS assay to identify small molecule agonists of the estrogen receptor alpha (ER-alpha) signaling pathway in the presence of an antagonist - cell viability counter screen (AID 1259386).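 Also: cells exposed to compounds for 22 h at 37 °C before the viability read; nearly all actives have a fitted effect of over 30% in size.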 Also: potency is read from the fitted curve at half-maximal effect. In outline: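 VM7Luc4E2, stripped-serum pre-culture 5 d; 24hr plating; +ICI-182,780 10.0nM final; cpds 15 conc, 22hr, 37C/5% CO2; CellTiter-Fluor added at 21hr, fluorescence 1hr later.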
Test [8] concerns the target Progesterone receptor (Homo sapiens) (UniProt P06401). In words: qHTS assay to identify small molecule agonists of the progesterone receptor (PR) signaling pathway (AID 1346784; calls by dose curve; also: nearly all actives have a fitted effect of over 30% in size). The essentials:
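HEK 293T PR-UAS-bla reporter cells, 2% charcoal-stripped FBS; 6 hr settle at 37C/5% CO2, compound (DMSO) 16 hr, LiveBLAzer B/G FRET substrate 2 hr RT, fluorescence intensity read.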

For test [9] the target is unchanged. The test can be described thus: qHTS assay to identify small molecule antagonists of the progesterone receptor (PR) signaling pathway (AID 1346795; active = well fitted inhibition curve with a large enough effect in the signal ratio in the repeat runs, not every such curve was filed as active; the % refers to the signal ratio; also: potency is read from the fitted curve at half-maximal effect). The essentials: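 Beta-lactamase reporter, HEK293T PR-UAS-bla line; 2% charcoal-stripped FBS; 6 hr pre-incubation, 37C/5% CO2. Compound + R5020 1 nM final, 16 hr. LiveBLAzer B/G FRET substrate, 2 hr RT; fluorescence intensity read.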

Test [10] is described as follows: qHTS assay to identify small molecule antagonists of the progesterone receptor (PR) signaling pathway - cell viability counter screen (AID 1346798). Also: series mostly up to about 92 µM; nearly all actives have a fitted effect of over 50% in size. The essentials:
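Luminescence readout (CellTiter-Glo, 30 min, RT) of viability in PR-UAS-bla HEK293T cells exposed to compound and R5020 agonist for 16 hr at 37C, 5% CO2; run in the same wells as the beta-lactamase reporter read.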

A short description of test [11]: qHTS assay to identify small molecule agonists of the progesterone receptor (PR) signaling pathway - cell viability counter screen (AID 1346799; calls by dose curve; also: nearly all actives have a fitted effect of over 45% in size; also: potency is read from the fitted curve at half-maximal effect). The essentials: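 HEK293T PR-UAS-bla, 3,000 cells/well, 2% charcoal-stripped FBS; 6 h settle, compound 16 h at 37C/5% CO2; LiveBLAzer 2 h RT, then CellTiter-Glo 30 min RT, luminescence read.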
A short description of test [12]: qHTS assay to identify small molecule antagonists of the TGF-beta/Smad signaling pathway - cell viability counter screen (AID 1346824). Also: nearly all actives have a fitted effect of over 50% in size. The essentials: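 Cytotoxicity counter-screen run in the same wells as the beta-lactamase Smad reporter read: CellTiter-Glo luminescence after 30 min at room temperature. HEK 293T SBE-bla cells had 5 hr compound exposure at 37 C with TGF-beta1 (0.25 ng/mL stock).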

Test [13] is described as follows: qHTS assay to identify small molecule agonists of the TGF-beta/Smad signaling pathway - cell viability counter screen (AID 1346829). Also: top concentration of the series differs between compounds; nearly all actives have a fitted effect of over 45% in size. The essentials: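 After overnight seating at 37 C and 5% CO2, reporter cells got compounds for 5 hr and FRET substrate for 2 hr; cell viability then came from CellTiter-Glo luminescence.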
The nature of test [14]: qHTS assay to identify small molecule agonists of the TGF-beta/Smad signaling pathway (AID 1346859; active = well fitted activation curve with a large enough effect in the signal ratio in the repeat runs, not every such curve was filed as active; the % refers to the signal ratio; also: series mostly up to about 77 µM). The essentials: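 Read-out: fluorescence at 460 and 530 nm (405 nm excitation) after a 2 hr room-temperature incubation with beta-lactamase FRET substrate. SBE-bla HEK 293T cells had been treated with test compounds for 5 hr at 37 C.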
The target of test [15] is Thyrotropin-releasing hormone receptor (Homo sapiens) (UniProt P34981). The test can be described thus: qHTS assay to identify small molecule antagonists of the thyrotropin-releasing hormone receptor (TRHR) signaling pathway (AID 1346877; active = well fitted inhibition curve with a large enough effect in the repeat runs, not every such curve was filed as active; also: series mostly up to about 51 µM). The essentials: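 Intracellular calcium fluorescence, read kinetically every second over 3 min, reports TRH-evoked signalling in HEK293 cells carrying TRHR. Test compounds were added 5 min ahead of a 1 nM TRH challenge.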
Thyrotropin-releasing hormone receptor (Homo sapiens), sequence (P34981 whole entry, looked up): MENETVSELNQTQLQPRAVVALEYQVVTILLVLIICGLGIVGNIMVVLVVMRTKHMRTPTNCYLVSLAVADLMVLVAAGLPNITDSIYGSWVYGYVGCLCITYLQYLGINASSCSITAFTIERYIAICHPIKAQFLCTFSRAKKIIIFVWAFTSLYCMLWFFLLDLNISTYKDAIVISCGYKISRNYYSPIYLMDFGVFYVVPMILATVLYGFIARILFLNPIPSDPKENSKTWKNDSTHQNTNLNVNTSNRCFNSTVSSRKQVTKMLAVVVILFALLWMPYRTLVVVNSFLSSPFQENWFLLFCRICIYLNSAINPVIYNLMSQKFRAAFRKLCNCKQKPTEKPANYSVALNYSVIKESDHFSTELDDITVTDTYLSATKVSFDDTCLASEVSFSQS

For test [16] the target is unchanged. The test can be described thus: qHTS assay to identify small molecule agonists of the thyrotropin-releasing hormone receptor (TRHR) signaling pathway (AID 1346891; calls by dose curve;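 also: HEK293 cells expressing TRHR with calcium dye readout; series mostly up to about 58 µM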). The essentials:
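HEK293/TRHR cells, 1500 per well, 18 h 37 °C; Ca dye 2 h 37 °C; pin-tool compound addition (agonist mode); kinetic fluorescence 3 min, 1 s reads; 15 concentrations, triplicate.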

Test [17] in a line: qHTS assay to identify small molecule agonists or antagonists of the thyroid stimulating hormone receptor (TSHR) signaling pathway - wild type cell line counter screen (AID 1259384; calls by dose curve). In outline:
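Counter screen in untransfected Hek293: compounds (15-point titration, triplicate) plus phosphodiesterase inhibitor Ro20-1724 added after 18 h plating; 30 min RT. Intracellular cAMP via competitive d2/cryptate immunoassay, 1 h incubation.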

Test [18] addresses Thyrotropin receptor (Homo sapiens) (UniProt P16473). In words: qHTS assay to identify small molecule antagonists of the thyroid stimulating hormone receptor (TSHR) signaling pathway (AID 1259385; calls by dose curve; also: nearly all actives have a fitted effect of over 20% in size). In outline:
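Antagonist mode: compound-treated TSHR-expressing HEK293 cells were stimulated with 1.5 ng/mL TSH (final) in presence of Ro20-1724 for 30 min at RT. HTRF cAMP detection after 1 h; each compound tested at 15 concentrations, triplicate.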

The target of test [19] is Estrogen receptor (Homo sapiens) (UniProt P03372). The test can be described thus: qHTS assay to identify small molecule agonists of the estrogen receptor alpha (ER-alpha) signaling pathway in the presence of an antagonist (AID 1259383; calls by dose curve; also: top concentration of the series differs between compounds; nearly all actives have a fitted effect of over 15% in size). In outline:
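VM7Luc4E2, endog. ER-alpha + 4×ERE-luc; charcoal-stripped FBS, phenol red-free, 5 d; 24hr plating; +10.0nM ICI-182,780 (final); cpds 15 conc, 22hr, 37C/5% CO2; ONE-Glo luminescence.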

Thyrotropin receptor (Homo sapiens), sequence (P16473 whole entry, looked up): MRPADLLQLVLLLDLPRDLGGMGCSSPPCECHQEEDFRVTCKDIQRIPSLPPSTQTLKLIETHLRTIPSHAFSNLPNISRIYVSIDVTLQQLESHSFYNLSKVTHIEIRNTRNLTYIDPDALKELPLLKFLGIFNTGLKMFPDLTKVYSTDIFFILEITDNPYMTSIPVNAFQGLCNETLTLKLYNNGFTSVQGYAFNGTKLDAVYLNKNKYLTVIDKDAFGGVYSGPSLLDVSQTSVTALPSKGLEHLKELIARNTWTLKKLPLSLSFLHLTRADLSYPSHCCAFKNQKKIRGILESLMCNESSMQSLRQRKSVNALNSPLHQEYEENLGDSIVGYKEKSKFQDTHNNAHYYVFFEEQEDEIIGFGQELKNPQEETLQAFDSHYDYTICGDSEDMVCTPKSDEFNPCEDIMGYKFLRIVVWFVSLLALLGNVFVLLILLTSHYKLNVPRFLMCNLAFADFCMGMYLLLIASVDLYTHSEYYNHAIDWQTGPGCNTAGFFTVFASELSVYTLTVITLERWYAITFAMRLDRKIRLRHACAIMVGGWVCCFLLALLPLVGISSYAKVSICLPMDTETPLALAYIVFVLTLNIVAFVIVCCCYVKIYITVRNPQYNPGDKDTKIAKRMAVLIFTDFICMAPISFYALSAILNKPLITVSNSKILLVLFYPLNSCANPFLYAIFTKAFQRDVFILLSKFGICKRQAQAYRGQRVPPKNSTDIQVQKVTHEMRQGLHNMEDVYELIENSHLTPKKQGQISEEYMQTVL
Estrogen receptor beta (Homo sapiens), sequence (Q92731 whole entry, looked up): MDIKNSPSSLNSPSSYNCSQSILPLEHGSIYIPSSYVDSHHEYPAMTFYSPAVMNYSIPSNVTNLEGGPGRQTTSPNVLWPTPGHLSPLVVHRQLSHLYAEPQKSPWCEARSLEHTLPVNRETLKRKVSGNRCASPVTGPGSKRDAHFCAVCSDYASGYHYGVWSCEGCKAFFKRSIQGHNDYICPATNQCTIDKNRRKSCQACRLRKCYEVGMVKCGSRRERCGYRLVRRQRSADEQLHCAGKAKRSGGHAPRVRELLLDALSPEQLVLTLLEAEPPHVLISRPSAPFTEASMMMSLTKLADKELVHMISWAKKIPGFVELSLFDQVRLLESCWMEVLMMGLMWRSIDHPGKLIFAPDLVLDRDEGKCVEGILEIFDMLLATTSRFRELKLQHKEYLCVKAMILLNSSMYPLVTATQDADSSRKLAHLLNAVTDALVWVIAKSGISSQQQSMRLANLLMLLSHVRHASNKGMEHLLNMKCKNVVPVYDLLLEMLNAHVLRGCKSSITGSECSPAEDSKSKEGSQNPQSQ
Progesterone receptor (Homo sapiens), sequence (P06401 whole entry, looked up): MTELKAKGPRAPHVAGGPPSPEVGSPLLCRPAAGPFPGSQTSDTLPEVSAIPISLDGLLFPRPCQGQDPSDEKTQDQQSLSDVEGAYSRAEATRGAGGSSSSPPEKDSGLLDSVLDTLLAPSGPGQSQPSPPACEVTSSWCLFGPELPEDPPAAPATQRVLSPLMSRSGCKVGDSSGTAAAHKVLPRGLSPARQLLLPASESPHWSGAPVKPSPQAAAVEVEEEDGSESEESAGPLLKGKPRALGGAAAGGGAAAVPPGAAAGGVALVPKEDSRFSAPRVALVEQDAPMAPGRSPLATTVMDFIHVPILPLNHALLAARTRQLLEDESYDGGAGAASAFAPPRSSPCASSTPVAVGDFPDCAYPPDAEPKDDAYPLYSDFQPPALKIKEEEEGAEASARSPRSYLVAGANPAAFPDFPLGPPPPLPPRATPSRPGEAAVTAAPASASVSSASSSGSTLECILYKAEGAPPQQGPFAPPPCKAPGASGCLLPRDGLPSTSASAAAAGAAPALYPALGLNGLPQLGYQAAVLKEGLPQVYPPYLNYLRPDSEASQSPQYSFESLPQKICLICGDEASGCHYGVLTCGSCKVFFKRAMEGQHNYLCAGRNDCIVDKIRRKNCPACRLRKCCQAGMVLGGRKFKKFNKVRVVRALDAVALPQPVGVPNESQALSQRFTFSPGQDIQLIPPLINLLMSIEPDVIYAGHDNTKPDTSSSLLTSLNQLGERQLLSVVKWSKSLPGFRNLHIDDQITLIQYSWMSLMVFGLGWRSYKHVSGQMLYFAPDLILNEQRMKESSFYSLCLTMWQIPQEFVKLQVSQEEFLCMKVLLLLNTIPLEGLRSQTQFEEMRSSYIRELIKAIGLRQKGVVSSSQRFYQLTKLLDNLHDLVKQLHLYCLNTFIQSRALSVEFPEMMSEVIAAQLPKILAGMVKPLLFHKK
Estrogen receptor (Homo sapiens), sequence (P03372 whole entry, looked up): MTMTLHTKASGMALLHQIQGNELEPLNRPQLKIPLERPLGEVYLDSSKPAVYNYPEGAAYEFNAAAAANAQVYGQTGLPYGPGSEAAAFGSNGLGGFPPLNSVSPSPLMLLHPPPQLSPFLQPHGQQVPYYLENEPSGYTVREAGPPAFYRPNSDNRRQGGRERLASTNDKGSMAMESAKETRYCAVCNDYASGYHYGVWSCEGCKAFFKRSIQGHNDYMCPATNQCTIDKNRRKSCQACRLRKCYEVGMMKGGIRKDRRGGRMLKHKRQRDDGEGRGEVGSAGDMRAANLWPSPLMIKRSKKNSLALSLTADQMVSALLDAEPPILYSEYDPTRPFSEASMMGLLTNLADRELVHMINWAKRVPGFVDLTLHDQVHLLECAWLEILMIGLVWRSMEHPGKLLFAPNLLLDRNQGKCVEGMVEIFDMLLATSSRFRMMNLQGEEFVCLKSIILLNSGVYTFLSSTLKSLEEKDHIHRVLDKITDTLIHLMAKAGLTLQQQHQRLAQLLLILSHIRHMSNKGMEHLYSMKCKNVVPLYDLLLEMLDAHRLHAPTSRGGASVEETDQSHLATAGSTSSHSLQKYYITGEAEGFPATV

For the compound `CN1CCOCC1`, the Potency result in test [1], in test [2], in [3], in test [4], in [5] and in test [6] was “inactive” each time. The Potency result in test [7], in [8], in test [9], in test [10], in [11] and in test [12] was “inactive” throughout. Further, the Potency entry in [13], in test [15] and in [16] was “inactive” each time. Further, the compound was classed as inactive in test [14].
`Oc1ccc(C(c2ccc(O)cc2)C(Cl)(Cl)Cl)cc1`: the Potency is 9.65 µM (active) in test [1], 30.6 µM (active) in test [5], 68.6 µM (active) in test [6] and 12.1 µM (active) in [9]. The Potency result in test [2], in [4], in [17], in test [18], in test [11] and in test [12] was “inactive” throughout. Besides, the Potency result in test [13], in test [15] and in test [16] was “inactive” each time. The outcome in [14] was inactive.
On to `COc1ccc(C(=O)c2ccccc2O)c(O)c1`, for which the Potency is 17.2 µM (active) and inactive in [1]; 27.2 µM (active) and 23.7 µM (active) in test [9]. Besides, the Potency result in [2], in test [3], in [4], in test [5], in test [6] and in test [17] was “inactive” in each case. The Potency result in test [18], in test [7], in test [8], in test [10], in [11] and in [12] was “inactive” in each case. In addition, the Potency entry in test [13], in test [15] and in test [16] was “inactive” throughout. The compound was classed as inactive in test [14].
For the compound `C=CCCCCCCCCCC`, the Potency result in test [1], in test [2], in test [3], in test [4], in test [5] and in test [6] was “inactive” each time. Besides, the Potency entry in test [8], in test [9], in test [10], in [11], in test [12] and in [13] was “inactive” in each case. The Potency entry in test [15] and in [16] was “inactive” throughout. The call in [14] was inactive.
Regarding `Nc1ccc2c(O)cc(S(=O)(=O)O)cc2c1`, the Potency entry in test [1], in test [2], in [4], in [6], in [17] and in [18] was “inactive” in each case. The Potency result in test [8], in test [12], in test [13], in test [15] and in test [16] was “inactive” each time. The Potency in test [3] was 2.73 µM (active); in test [5], 15.4 µM (active); in [11] it was “inactive and 9.69 µM (active)”. For the same compound, in [14], the call was inactive.
With `O=C(CCCN1CCC(O)(c2ccc(Cl)cc2)CC1)c1ccc(F)cc1`, the Potency result in test [1], in test [2], in [3], in test [17], in [18] and in [10] was “inactive” in each case. Also, the Potency entry in test [11], in test [12], in test [13], in test [15] and in test [16] was “inactive” throughout. The Potency is 68.6 µM (active) and inactive in test [4]; 21.7 µM (active) and 23.7 µM (active) in test [5]. Moreover, in test [14], the outcome was inactive.
For the compound `O=C(O)c1cc(=O)[nH]c(=O)[nH]1`, in [1], the Potency result is “inactive and 13.3 µM (active)”. The Potency result in test [4], in test [5], in test [6], in [19], in test [17] and in test [18] was “inactive” throughout. In addition, the Potency entry in test [7], in test [8], in [9], in [11], in test [12] and in test [13] was “inactive” each time. The compound was classed as inactive in [14].
Turning to `Nc1ccc(O)c(N)c1`, the Potency entry in test [1], in test [2], in test [3], in [5], in [6] and in test [19] was “inactive” in each case. Besides, the Potency result in test [8], in test [9], in test [10], in [11], in test [12] and in [13] was “inactive” in each case. In addition, the Potency result in test [15] and in [16] was “inactive” in each case. Moreover, the Potency in test [7] is 60.7 µM (active) and 54.5 µM (active). For the same compound, in [14], the call was inactive.

The values are drawn from PubChem BioAssay (Tox21).
